# Screening data (PubChem)
# ATG4B inhibitor: blocks human ATG4B protease cleavage of LC3 substrate | Q9Y4P1 | ATG4B cleavage of LC3-PLA2, NBD-HPC fluorescence, 1 h | inhibition, % at 8.33 µM | 340,000 compounds, 0.51% hits | AID 504462; in the data active means inhibition above about 40%
# Target sequence (Q9Y4P1 whole entry, looked up): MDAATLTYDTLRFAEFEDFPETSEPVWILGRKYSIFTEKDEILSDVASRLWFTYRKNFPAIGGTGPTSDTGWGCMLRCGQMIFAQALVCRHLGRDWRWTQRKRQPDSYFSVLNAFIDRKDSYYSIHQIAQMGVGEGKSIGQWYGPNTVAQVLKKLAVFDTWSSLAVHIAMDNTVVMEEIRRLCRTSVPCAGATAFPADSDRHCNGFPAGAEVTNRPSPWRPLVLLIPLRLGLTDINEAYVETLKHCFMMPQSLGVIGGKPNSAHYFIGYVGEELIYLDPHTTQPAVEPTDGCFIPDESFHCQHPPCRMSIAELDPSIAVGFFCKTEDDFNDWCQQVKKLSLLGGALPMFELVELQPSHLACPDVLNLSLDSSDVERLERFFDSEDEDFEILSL
# Yeast superoxide: lowers age-related superoxide in aged yeast cells; S. cerevisiae aged cells, superoxide DHE fluorescence; stronger effect = lower value; superoxide response (% of plate mean), % at 10 µM; 330,000 compounds, 0.18% hits; AID 2690;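 active means superoxide response under a set limit, about three screen SD below normal, cut at about 65% in these data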;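 further: yeast aged for seven days with compound at 30 °C before DHE staining; 100% = average MFI of all compound-treated wells on the plate with controls excluded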
# Efflux pump mplx: blocks antifungal efflux pumps in multiplex yeast assay; 330,000 compounds, 0.44% hits; inhibition, % at 10 µM; S. cerevisiae Candida pump triplex, Nile Red efflux;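 active means plate passing quality check with inhibition over a set limit, or well fluorescence over plate mean plus 4 SD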;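 further: Nile Red retained in pooled yeast measured as flow cytometry median fluorescence; 0% = buffer negative control and 100% = Enniatin B positive control; higher means more Nile Red kept so more efflux inhibition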
# GRK2 inh: inhibitors of human GRK2 displacing RNA aptamer | bead flow cytometry, FAM-aptamer displacement from GRK2 | 330,000 compounds, 0.59% hits | inhibition of aptamer binding, % at 10 µM;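 active means inhibition of aptamer binding above 40%, roughly 3 SD of noise, on plates passing a quality check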;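 further: median bead fluorescence of bound FAM aptamer so fluorescent compounds give negative values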
# GRK2 inh confirm: human GRK2 inhibition confirmation, cherry pick 1; shares compounds with GRK2 inh; bead-bound GRK2, FAM-aptamer displacement, flow cytometry; aptamer displacement, % at 10 µM; 2,000 compounds, 4% hits;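 active means aptamer displacement above 40%, near three times the noise of non-fluorescent compounds, on plates passing quality checks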;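 further: negative values mostly reflect intrinsic compound fluorescence rather than true enhancement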
# Aptamer quench SP: counter-screen for GRK2 aptamer inhibitors: fluorescent aptamer quenchers; fluorescence response (% of DMSO), % at 10 µM; AID 504580; Carboxyfluorescein RNA aptamer on beads, flow cytometry quenching; stronger effect = lower value; 2,000 tested, under 10 active; shares compounds with GRK2 inh;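 active means compounds that quench the bead-bound fluorescent RNA probe, cutting fluorescence to under half of the solvent control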;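 further: counterscreen run without GRK2 so only probe quenching by compound is measured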
# GRK2 confirm 2: confirmation of human GRK2 inhibitors binding RNA aptamer site; inhibition of aptamer binding, % at 10 µM; bead-bound GRK2, FAM-aptamer displacement, flow cytometry; 360 tested, under 10 active; shares compounds with GRK2 inh; AID 504782;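 active means inhibition of aptamer binding above 40%, about triple the noise seen with nonglowing compounds, on plates passing quality control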;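 further: negative values mostly come from compounds that fluoresce themselves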
# FAM quench CP2: quenches fluorescent RNA aptamer, GRK2 hit artifact. shares compounds with GRK2 inh. carboxyfluorescein RNA aptamer beads, flow cytometry quenching; stronger effect = lower value. fluorescence response vs DMSO, % at 10 µM. 360 tested, under 10 active. AID 588494;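 active means response vs DMSO under 50%, meaning signal dropped by over half, treated as fluorescence quencher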;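 further: labelled aptamer on streptavidin beads without GRK2 as a quench counter-screen; 100% = bead fluorescence of DMSO wells and lower means quenching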
# * hit, by the source's call; x = no result given. This is a sample that favours compounds with a hit; in the whole collection about 1.6% have one here.
SMILES,ATG4B inhibitor,Yeast superoxide,Efflux pump mplx,GRK2 inh,GRK2 inh confirm,Aptamer quench SP,others
CN1CCc2c(sc(NC(=O)CS(=O)(=O)c3ccccc3)c2C(N)=O)C1,-3,99,0,3,x,x,GRK2 confirm 2=-4;FAM quench CP2=100
CC(=O)N1CCN(C(=O)C(Cc2c[nH]c3ccccc23)NC(=O)c2ccccc2Cl)CC1 (configuration not stated),4,108,0,0,x,x,
CCCCn1c(N)c(N(CC(C)C)C(=O)c2ccc([N+](=O)[O-])o2)c(=O)[nH]c1=O,-7,138,0,0,x,x,
CCn1c(N2CCN(S(=O)(=O)c3ccc(OC)cc3)CC2)nc2ccccc21,22,97,0,1,x,x,
Oc1ccc(N=Nc2cccc(Cl)c2)cc1C=Nc1ccc(N2CCOCC2)cc1,13,x,x,x,x,x,
CCc1ccccc1NCC(=O)Nc1ccc(Cl)c(C(F)(F)F)c1,19,102,0,0,x,x,
CCOc1ccc(NC2CCCCC2NS(=O)(=O)c2ccccc2)cc1 (configuration not stated),2,91,0,49*,1,94,
CC(OC(=O)c1c2c(nc3ccccc13)/C(=C\c1ccc3c(c1)OCO3)CCC2)C(=O)Nc1ccc(S(N)(=O)=O)cc1 (configuration not stated),5,x,x,x,x,x,
Cn1c(SCc2cccc([N+](=O)[O-])c2)nc2ccccc2c1=O,-6,89,0,47*,-1,100,
O=C(NC(=S)Nc1ccc2oc(-c3ccncc3)nc2c1)c1ccccc1F,10,103,0,40,-14,100,
CCOCCCNC(=O)C1(O)c2cc(Br)ccc2NC(=O)N1c1ccc(OCC)cc1 (configuration not stated),-2,92,0,61*,0,102,
Cc1nn(C)c(C(=O)N2CCc3ccccc32)c1Br,-3,98,0,41*,x,x,GRK2 confirm 2=-3;FAM quench CP2=99
O=C(Nc1ccccc1)N1CCCN(Cc2ccccc2F)C1,-12,98,0,99*,1,92,
CCC1=NN2C(=N)/C(=C\c3cccn3-c3ccc(Cl)cc3)C(=O)N=C2S1,12,98,0,0,x,x,
CCOC(=O)c1c(C)nc(C)c(C(=O)OCC)c1-c1ccco1,-13,100,0,3,x,x,
CCn1ccnc1CNC(=O)c1ccc(OC2CCN(C(=O)COC)CC2)cc1,20,89,0,0,3,97,
Cc1ccc(C(=O)Nc2ccc(S(=O)(=O)N3CCOCC3)cc2)cc1Br,-2,94,0,0,x,x,
COc1ccc(OCC(=O)OCC(=O)NC2CC2)cc1,2,86,0,0,x,x,
Cc1cc(C(=O)NC2CC(C)(C)Cc3c2cnn3-c2ccccc2)n(C)n1 (configuration not stated),-7,105,0,0,x,x,
O=C1C=C(O)c2cccc3cccc1c23,-2,103,0,100*,2,98,
CCn1c(SCC(=O)Nc2cc(C)on2)nnc1-c1ccc(S(=O)(=O)N2CCCC2)cc1,1,104,0,0,x,x,
O=C(NCc1cccc(C(F)(F)F)c1)c1cc(Cl)ccc1Cl,1,113,0,0,x,x,
Cc1cccc2cc(C#N)c(SCC(=O)N3CC(=O)Nc4ccccc43)nc12,-19,95,0,57*,1,100,
COc1ccc(-c2noc(N3CCC(C(=O)Nc4ccc(OC)c(OC)c4)CC3)n2)cc1,-17,84,0,83*,0,100,
CCCCNC(=O)CN1C(=O)NC2NC(=O)NC21 (configuration not stated),-6,100,0,98*,3,97,
SMILES,ATG4B inhibitor,Yeast superoxide,Efflux pump mplx,GRK2 inh,GRK2 inh confirm,Aptamer quench SP,others
CCN(CCCNC(=O)Cn1ncc2c(=O)oc3ccccc3c21)c1cccc(C)c1,-4,86,0,74*,1,96,
Cc1ccc(O)c(C(=O)CC(=O)c2ccc(C(C)(C)C)cc2)c1,10,111,0,1,x,x,
COc1ccccc1OCCn1c(=O)oc2ccc(C)cc21,-3,103,0,1,x,x,
COc1cc(CNc2ccc3[nH]c(=O)[nH]c3c2)cc(Br)c1OCc1ccc(F)cc1,8,95,0,2,x,x,
CCOc1ccc(NC2OCC(O)C(O)C2O)c([N+](=O)[O-])c1 (configuration not stated),3,107,0,0,x,x,
CC1=NN(c2ccccc2)C(=O)/C1=C/N(C)C,-11,101,0,1,x,x,
O=C(Nc1ccccc1)c1nccn1Cc1ccc(F)cc1,9,98,0,1,x,x,
O=C(O)C1C2C=CC(C3CC23)C1C(=O)O (configuration not stated),5,83,0,18,x,x,GRK2 confirm 2=6;FAM quench CP2=101
CCN1CCCC1Cn1cnc2c([nH]c3ccc(Cl)cc32)c1=O (configuration not stated),-8,105,0,92*,-1,102,
COc1cc(/C=C2\CCCc3c2nc2ccccc2c3C(=O)O)cc(Br)c1O,-5,109,0,0,x,x,
CC(O)[C@H]1CC[C@H]2[C@@H]3CC[C@H]4C[C@H](O)CC[C@]4(C)[C@H]3[C@H](O)C[C@]12C (some centres not stated),1,95,0,0,x,x,
O=C(O)C(O)Cc1c[nH]c2ccccc12 (configuration not stated),-24,118,0,67*,2,100,
O=C(N/N=C/c1ccc(Cl)cc1)c1ccc2c(c1)OCO2,0,95,0,59*,-9,120,
CC(=O)N1CCC(C(=O)NCCOc2cccc(C)c2)CC1,1,108,0,65*,-2,99,
CC(C)c1ccc(/C=C/C(=O)NC(=S)NN2CCOCC2)cc1,-3,67,0,1,x,x,
Cc1[nH]c2ccccc2c1NC(=O)CN1CCN(c2cccc(C(F)(F)F)c2)CC1,-17,101,1,74*,-4,98,
Cc1ccc(S(=O)(=O)N2C(=O)CCC2C(N)=O)cc1 (configuration not stated),0,104,0,2,x,x,
COc1cccc(CNc2ccc3[nH]c(=O)[nH]c3c2)c1OCc1ccccc1F,8,87,0,91*,3,101,
Cc1ccc(C(=O)Nc2cccc(-c3ccc(N4CCOCC4)nn3)c2)cc1,-4,115,0,2,1,102,
CC(C)(C)NC(=O)COC(=O)CCC(=O)c1ccc(F)cc1,-3,99,0,99*,0,101,
COc1cc(NC(C(=O)Nc2cccc(C(C)=O)c2)c2ccccc2)cc(OC)c1OC (configuration not stated),0,91,0,76*,x,x,GRK2 confirm 2=13;FAM quench CP2=105
